Where “and” joins values, the source holds several entries; their conditions need not be identical. Identical values can stand only once. Records with an inconclusive call do not appear. Calls of active or inactive are those of the source. Unless noted, calls follow the shape of the dose curve; as a rule, active = well fitted curve in the direction sought with a large enough effect; inconclusive = small, poorly fitted or top-dose-only effect, or another doubt; inactive = no such curve, though single readings can be large; an effect the other way counts as inactive or inconclusive.
Tests used:
[1] = AP1 Signaling Pathway (AID 357; active = well fitted curve in either direction with a large enough effect, not every such curve was filed as active;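 also: ME-180 reporter cells stimulated with EGF at its EC50 level; % is scaled to controls: 0 for no effect and ±100 for the full control effect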); conditions: ME-180 AP-1-bla reporter, EGF-induced, beta-lactamase ratio, 5 h
Summary of the method: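 Cells are seeded overnight, exposed to compound titrations and an EC50 level of EGF for 5 hours at 37 °C, then loaded with CCF4 dye for 2.5 hours. Beta-lactamase activity under the AP-1 element is read as a blue/green ratio.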

[2] = target: Cytochrome P450 1A2 (Homo sapiens) (UniProt P05177); assay: p450-cyp1a2 (AID 410; calls by dose curve;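 also: -100% = full effect of reference inhibitor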)
Sequence of Cytochrome P450 1A2 (Homo sapiens) (P05177 whole entry, looked up): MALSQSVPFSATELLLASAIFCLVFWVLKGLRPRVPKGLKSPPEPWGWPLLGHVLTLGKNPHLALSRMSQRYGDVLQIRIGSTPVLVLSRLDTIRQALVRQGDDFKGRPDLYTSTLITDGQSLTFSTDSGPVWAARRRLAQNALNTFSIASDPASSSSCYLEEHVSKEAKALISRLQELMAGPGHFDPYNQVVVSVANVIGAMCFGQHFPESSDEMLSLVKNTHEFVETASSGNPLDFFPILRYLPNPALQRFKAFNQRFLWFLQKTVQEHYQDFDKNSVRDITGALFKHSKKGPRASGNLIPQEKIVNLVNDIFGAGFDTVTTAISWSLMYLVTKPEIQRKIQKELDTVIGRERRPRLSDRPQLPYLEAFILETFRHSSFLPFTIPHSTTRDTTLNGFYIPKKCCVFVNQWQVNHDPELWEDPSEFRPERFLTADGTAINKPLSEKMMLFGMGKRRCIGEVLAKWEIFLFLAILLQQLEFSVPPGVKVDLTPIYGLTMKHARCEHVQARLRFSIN
Summary of the method: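 Luminescent readout of luciferin formed from Luciferin-ME by human CYP1A2; data normalized against complete inhibition by 57 uM furafylline. Enzyme 20nM, substrate 100uM at Km, 100mM KPO4 buffer, 60 min reaction at room temperature.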

[3] = NFAT Signaling Pathway (AID 444; active = well fitted curve in either direction with a large enough effect, not every such curve was filed as active;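 also: carbachol stimulus at about its EC50 of 1 µM final; % is scaled to controls: 0 for no effect and ±100 for the full control effect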); conditions: Jurkat NFAT-bla M1, carbachol, beta-lactamase ratio, 5 h
Summary of the method: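 Jurkat cells with NFAT-driven β-lactamase reporter and co-expressed M1 receptor, stimulated with carbachol (final 1 uM, ~EC50), compound titration, 5 h at 37 °C. CCF4 loaded 1 h at RT; 460/530 nm ratio gave %activity and AC50.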

[4] = Stat Signaling Pathway (AID 446; active = well fitted curve in either direction with a large enough effect, not every such curve was filed as active;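 also: ME-180 cervical cancer cells given 40 pM IL-6 alongside compound; SIE-controlled beta-lactamase reporter measured as 460/530 nm FRET emission ratio; % is scaled to controls: 0 for no effect and ±100 for the full control effect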); conditions: ME-180 SIE beta-lactamase reporter, IL-6 stimulated, 5 h
Summary of the method: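 ME-180 SIE-bla cells; overnight plating; cpd + IL-6 40 pM, 5 h, 37 C; LiveBLAzer 2.5 h RT; 460/530 nm emission ratio. Normalized to 300 pM IL-6 and 125 nM JAK inhibitor controls.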

[5] = target: Glucocorticoid receptor (Homo sapiens) (UniProt P04150); assay: GR-GFP Redistribution (AID 450;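 active = compounds whose dose series gives a full or clear partial fitted curve of increased nuclear translocation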; also: potency is read from the fitted curve at half-maximal effect); conditions: U2OS GR-GFP nuclear translocation, laser cytometry, 2 h
Sequence of Glucocorticoid receptor (Homo sapiens) (P04150 whole entry, looked up, the tested form may be a part): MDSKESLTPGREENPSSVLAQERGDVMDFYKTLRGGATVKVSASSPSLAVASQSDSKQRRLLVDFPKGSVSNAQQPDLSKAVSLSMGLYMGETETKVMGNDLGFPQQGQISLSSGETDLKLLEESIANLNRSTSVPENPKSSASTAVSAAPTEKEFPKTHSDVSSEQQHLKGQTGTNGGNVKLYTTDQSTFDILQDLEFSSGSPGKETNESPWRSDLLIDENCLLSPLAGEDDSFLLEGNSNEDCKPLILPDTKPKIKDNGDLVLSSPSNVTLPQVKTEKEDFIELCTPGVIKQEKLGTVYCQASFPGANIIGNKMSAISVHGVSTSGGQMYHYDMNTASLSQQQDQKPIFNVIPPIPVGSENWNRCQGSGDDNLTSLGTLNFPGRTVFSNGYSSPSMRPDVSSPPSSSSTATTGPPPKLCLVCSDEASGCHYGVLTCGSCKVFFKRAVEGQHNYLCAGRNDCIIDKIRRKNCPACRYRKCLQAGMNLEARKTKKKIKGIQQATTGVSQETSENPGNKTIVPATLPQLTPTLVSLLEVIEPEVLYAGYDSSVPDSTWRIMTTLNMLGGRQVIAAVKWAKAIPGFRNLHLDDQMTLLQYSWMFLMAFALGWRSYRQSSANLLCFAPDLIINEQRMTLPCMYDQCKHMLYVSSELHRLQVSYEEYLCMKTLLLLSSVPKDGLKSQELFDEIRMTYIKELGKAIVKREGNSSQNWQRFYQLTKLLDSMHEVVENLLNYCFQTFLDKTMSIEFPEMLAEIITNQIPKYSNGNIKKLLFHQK

[6] = target: Glucocorticoid receptor (Homo sapiens) (UniProt P04150); assay: GR-EFC Redistribution (AID 451; calls by dose curve; also: potency is read from the fitted curve at half-maximal effect); conditions: CHO-K1 GR-EFC translocation, beta-gal luminescence, 2 h
Summary of the method: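 CHO-K1 cells expressing nuclear EA and GR-ED fragments of b-gal; compounds titrated up to 46 uM final, 2 h at 37 C. GR nuclear translocation read as complemented b-gal luminescence after 1 h RT detection.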

[7] = target: Mitogen-activated protein kinase 10 (Mus musculus) (UniProt Q61831); assay: JNK3 AlphaScreen Assay (AID 530; active = well fitted curve in either direction with a large enough effect, not every such curve was filed as active;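 also: kinase came from lysate of stimulated human HepG2 cells; signal reports phosphorylation of biotinylated GST-cJun 1-79 at Ser73 with 10 µM ATP; % is scaled to controls: 0 for no effect and ±100 for the full control effect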)
Summary of the method: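 Pre-activated (IL-1β/TNFα) JNK3 in HepG2 lysates phosphorylates biotin-GST-cJun(1-79), 10 uM ATP; anti-phospho-cJun(Ser73) AlphaScreen read at room temperature, pH 7.6 Tris buffer. Compounds pre-incubated 15 min as titrations.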

[8] = target: Guanine nucleotide-binding protein G(i) subunit alpha-1 (Homo sapiens) (UniProt P63096); assay: qHTS Assay for Inhibitors of RGS12 GoLoco Motif Activity (Green Fluorophore) (AID 879);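 also: 0% = labeled peptide with Gαi1 and full inhibition = labeled peptide alone without protein; negative values mean loss of peptide binding seen as reduced polarization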
Sequence of Guanine nucleotide-binding protein G(i) subunit alpha-1 (Homo sapiens) (P63096 whole entry, looked up): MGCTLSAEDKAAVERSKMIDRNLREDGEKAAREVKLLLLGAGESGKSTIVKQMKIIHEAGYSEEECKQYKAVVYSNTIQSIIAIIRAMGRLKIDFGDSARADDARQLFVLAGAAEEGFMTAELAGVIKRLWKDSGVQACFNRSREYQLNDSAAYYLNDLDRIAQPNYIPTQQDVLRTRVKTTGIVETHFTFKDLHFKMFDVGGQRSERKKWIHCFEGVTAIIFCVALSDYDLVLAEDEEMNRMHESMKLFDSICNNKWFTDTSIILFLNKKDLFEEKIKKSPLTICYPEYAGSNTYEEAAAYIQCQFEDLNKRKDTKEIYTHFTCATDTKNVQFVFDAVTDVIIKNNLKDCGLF
Summary of the method: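 Fluorescence polarization assay: 50 nM Gαi1 with 10 nM FITC-labeled RGS12 GoLoco peptide in 10 mM Tris pH 7.5, 150 mM NaCl, 0.1 mM GDP, 0.05% NP40, 10 min at room temperature with compound.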

[9] = target: Cytochrome P450 2C19 (Homo sapiens) (UniProt P33261); assay: qHTS Assay for Inhibitors and Substrates of Cytochrome P450 2C19 (AID 899); also: % is scaled to controls: 0 for no effect and ±100 for the full control effect; nearly all actives have a fitted effect of over 60% in size
Sequence of Cytochrome P450 2C19 (Homo sapiens) (P33261 whole entry, looked up): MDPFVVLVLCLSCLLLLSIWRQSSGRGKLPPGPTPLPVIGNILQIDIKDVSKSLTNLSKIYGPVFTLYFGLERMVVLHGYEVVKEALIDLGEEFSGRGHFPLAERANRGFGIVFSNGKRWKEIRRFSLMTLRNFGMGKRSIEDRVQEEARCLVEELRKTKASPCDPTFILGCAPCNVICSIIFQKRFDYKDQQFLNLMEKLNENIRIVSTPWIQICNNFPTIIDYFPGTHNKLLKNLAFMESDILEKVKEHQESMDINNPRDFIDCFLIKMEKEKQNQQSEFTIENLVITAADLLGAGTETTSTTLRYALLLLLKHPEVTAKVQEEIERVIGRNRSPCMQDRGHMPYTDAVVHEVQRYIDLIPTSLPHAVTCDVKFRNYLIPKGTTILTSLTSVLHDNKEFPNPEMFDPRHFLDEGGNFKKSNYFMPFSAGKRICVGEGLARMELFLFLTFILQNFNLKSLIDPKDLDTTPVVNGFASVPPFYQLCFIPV
Summary of the method: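 Signal comes from luciferase acting on luciferin released by CYP2C19-mediated hydroxylation of Luciferin-H EGE, 10uM (KM). Assay mix: 5nM enzyme, 50mM KPO4; 60 min at 37C with NADPH regeneration. Data normalized against 57uM ketoconazole.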

[10] = target: Pyruvate kinase (Leishmania mexicana) (UniProt Q27686); assay: qHTS Validation Assay for Inhibitors of Leishmania Mexicana Pyruvate Kinase (AID 945);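 also: 0% = DMSO only neutral control wells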
Sequence of Pyruvate kinase (Leishmania mexicana) (Q27686 2-499 E452W): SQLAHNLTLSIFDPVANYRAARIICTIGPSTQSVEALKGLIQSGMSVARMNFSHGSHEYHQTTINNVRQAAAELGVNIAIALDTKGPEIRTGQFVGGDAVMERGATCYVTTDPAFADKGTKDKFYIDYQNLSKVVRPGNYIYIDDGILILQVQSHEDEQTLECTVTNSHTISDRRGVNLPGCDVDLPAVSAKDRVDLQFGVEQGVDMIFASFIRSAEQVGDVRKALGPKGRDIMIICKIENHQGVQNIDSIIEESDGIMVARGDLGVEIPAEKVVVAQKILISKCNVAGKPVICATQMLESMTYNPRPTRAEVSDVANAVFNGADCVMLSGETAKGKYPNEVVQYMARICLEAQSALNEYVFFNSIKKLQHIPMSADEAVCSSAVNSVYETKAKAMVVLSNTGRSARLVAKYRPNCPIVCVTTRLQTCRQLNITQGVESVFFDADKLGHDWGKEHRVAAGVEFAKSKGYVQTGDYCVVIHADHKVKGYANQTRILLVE
Summary of the method: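 Compounds are tested as eight-point concentration series. Reactions contain 0.2 nM LmPYK E451W, 0.5 mM PEP, 0.1 mM ADP, 7 mM MgCl2 and 50 mM KCl at pH 7.2, run 1 h at room temperature, then read by PKLight luminescence.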

[11] = target: Pyruvate kinase PKM (Homo sapiens) (UniProt P14618); assay: qHTS Assay for Activators of Human Muscle Pyruvate Kinase (AID 954; active = well fitted curve in the direction sought with a large enough effect, not every such curve was filed as active;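 also: 0% = uninhibited enzyme and -100% = no enzyme or full thiadiazolimine inhibition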)
Sequence of Pyruvate kinase PKM (Homo sapiens) (P14618 whole entry, looked up): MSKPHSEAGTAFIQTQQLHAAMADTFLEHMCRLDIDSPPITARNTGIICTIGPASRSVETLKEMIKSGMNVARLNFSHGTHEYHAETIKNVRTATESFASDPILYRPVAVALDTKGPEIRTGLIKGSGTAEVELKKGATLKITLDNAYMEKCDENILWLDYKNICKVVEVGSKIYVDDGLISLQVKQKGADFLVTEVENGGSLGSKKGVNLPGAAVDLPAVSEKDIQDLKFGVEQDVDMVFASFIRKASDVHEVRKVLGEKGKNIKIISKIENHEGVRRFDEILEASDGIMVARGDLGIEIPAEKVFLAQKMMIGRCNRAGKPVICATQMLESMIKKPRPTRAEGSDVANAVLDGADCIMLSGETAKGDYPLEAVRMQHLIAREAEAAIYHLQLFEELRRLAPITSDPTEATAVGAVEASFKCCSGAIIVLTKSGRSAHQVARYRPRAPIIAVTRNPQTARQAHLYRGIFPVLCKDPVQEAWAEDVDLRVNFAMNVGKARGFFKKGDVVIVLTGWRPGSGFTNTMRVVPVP
Summary of the method: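 Luminescence from a luciferase ATP-detection/stop reagent reported PKM2 activity. Reactions contained 0.1 nM purified human enzyme, 0.5 mM PEP, 0.1 mM ADP and 7 mM MgCl2 at pH 7.2, run 1 h at RT.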

[12] = target: Alpha-galactosidase A (Homo sapiens) (UniProt P06280); assay: Counterscreen for Glucocerebrosidase Inhibitors: qHTS Assay for Human alpha-Galactosidase at pH 4.5 (AID 992); also: 0% is about no effect
Sequence of Alpha-galactosidase A (Homo sapiens) (P06280 whole entry, looked up): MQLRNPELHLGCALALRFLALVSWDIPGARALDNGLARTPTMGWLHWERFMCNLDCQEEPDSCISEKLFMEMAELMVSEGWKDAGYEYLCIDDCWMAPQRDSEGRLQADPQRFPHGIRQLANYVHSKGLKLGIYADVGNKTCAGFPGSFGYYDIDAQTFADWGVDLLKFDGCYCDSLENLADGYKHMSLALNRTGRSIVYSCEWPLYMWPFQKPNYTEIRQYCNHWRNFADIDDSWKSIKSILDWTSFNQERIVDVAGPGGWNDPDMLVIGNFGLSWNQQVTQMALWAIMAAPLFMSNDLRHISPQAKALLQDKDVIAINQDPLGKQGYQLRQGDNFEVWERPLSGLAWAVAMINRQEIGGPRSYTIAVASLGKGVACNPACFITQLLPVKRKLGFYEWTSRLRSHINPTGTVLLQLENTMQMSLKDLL
Summary of the method: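 Enzyme at 2 nM final was combined with compound (0.7 nM to 77 uM) and 80 uM 4-methylumbelliferyl alpha-D-galactopyranoside in 50 mM citric acid, 0.005% Tween-20, pH 4.5. After 20 min at room temperature, fluorescence was read (Ex 365/Em 440 nm); AC50 came from Hill fits.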

[13] = target: alpha-glucosidase (Oryza sativa, rice) (UniProt Q653V4); assay: Counterscreen for Glucocerebrosidase Inhibitors: qHTS Assay for Rice alpha-Glucosidase at pH 5.0 (AID 997);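 also: 0% = full activity with enzyme and -100% = basal without enzyme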
Summary of the method: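 Rice alpha-glucosidase (4 nM final) with 400 uM 4-methylumbelliferyl-alpha-D-glucopyranoside in citrate buffer pH 5.0, 20 min at room temperature, stopped at pH 10; fluorescence 365/440 nm, compounds 0.7 nM–77 uM, AC50 from Hill fits.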

[14] = qHTS Assay for Lipid Storage Modulators (AID 1519; calls by dose curve); conditions: Drosophila S3 cells, BODIPY lipid droplet/cell ratio, laser cytometry, cells loaded with oleic acid
Summary of the method: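 Cells seeded at 5,000 per well were treated with compounds over a concentration series and loaded with oleic acid (400 uM, as added). Lipid droplet fluorescence (488 nm excitation, 500-530 nm channel) was read by laser-scanning cytometry and normalized to 20 uM Triacsin C.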

[15] = target: Ubiquitin carboxyl-terminal hydrolase 1 (Homo sapiens) (UniProt O94782); assay: Inhibitors of USP1/UAF1: Pilot qHTS (AID 504865);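 also: rhodamine fluorescence freed from ubiquitin-rhodamine substrate followed over time; top concentration of the series differs between compounds; % is scaled to controls: 0 for no effect and ±100 for the full control effect; nearly all actives have a fitted effect of over 35% in size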
Summary of the method: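 USP1/UAF1 complex (1nM) preincubated with compound 15 min at room temperature, then Ub-Rho substrate (150nM final) added. Fluorescence read kinetically at 480/540 nm, 6 reads every 60 seconds. Buffer: 50mM HEPES pH 7.8, 0.5mM EDTA, 0.1 mg/ml BSA, 1mM TCEP, 0.01% Tween-20.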

[16] = target: DNA dC->dU-editing enzyme APOBEC-3G (Homo sapiens) (UniProt Q9HC16); assay: qHTS for inhibitors of Vif-A3G interactions: Validation (AID 588379); also: 0% is about no effect
Sequence of DNA dC->dU-editing enzyme APOBEC-3G (Homo sapiens) (Q9HC16 whole entry, looked up): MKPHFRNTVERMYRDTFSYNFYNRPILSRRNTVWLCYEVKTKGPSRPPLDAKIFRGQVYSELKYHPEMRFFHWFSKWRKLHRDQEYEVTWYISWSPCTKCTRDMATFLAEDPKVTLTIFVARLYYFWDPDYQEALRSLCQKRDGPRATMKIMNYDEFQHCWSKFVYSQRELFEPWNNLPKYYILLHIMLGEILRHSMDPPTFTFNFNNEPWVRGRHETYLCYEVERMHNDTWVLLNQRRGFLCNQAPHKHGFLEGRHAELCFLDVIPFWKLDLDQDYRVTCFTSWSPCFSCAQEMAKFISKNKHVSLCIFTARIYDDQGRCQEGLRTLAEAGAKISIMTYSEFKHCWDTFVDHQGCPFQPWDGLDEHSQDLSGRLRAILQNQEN
Summary of the method: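 HeLa cells stably expressing Vif and A3G-eYFP, 700 cells/well, incubated overnight at 37 deg C, then exposed to compound overnight at 37 deg C. Inhibition of Vif-mediated degradation read as increased yellow fluorescence (Ex 488/Em 500-530) by laser-scanning cytometry.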

[17] = test system: Zika virus NS2B-NS3 protease; assay: Primary screen GU AMC qHTS for Zika virus inhibitors (AID 1347154);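 also: 0% = no-inhibitor control and -100% = no-enzyme control; nearly all actives have a fitted effect of over 70% in size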
Summary of the method: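 Unlinked Zika NS2B hydrophilic domain–NS3 protease complex at 25 nM in 10 mM Tris-HCl pH 8.0, 0.01% Tween 20, with an AMC peptide substrate. Fluorescence change (340/450 nm) over 15 min at room temperature, normalized to controls, fitted to 4-parameter Hill.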

[18] = Primary qHTS for small molecule stabilizers of the endoplasmic reticulum resident proteome: Secreted ER Calcium Modulated Protein (SERCaMP) assay (AID 1508630); also: % is scaled to controls: 0 for no effect and ±100 for the full control effect
Summary of the method: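 GLuc-SERCaMP-expressing SH-SY5Y cells, pretreated 16 h with compound, are challenged with thapsigargin to empty ER calcium stores; after 4 h, coelenterazine is added directly to the medium and luminescence is imaged.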

[19] = target: 3',5'-cyclic-AMP phosphodiesterase 4B (Homo sapiens) (UniProt Q07343); assay: qHTS Assay for Inhibitors of PDE-IV (AID 607; active = well fitted activation curve with a large enough effect in the main read-out, with a control signal flat, not every such curve was filed as active; also: % of control where 0% means no effect)
Sequence of 3',5'-cyclic-AMP phosphodiesterase 4B (Homo sapiens) (Q07343 whole entry, looked up): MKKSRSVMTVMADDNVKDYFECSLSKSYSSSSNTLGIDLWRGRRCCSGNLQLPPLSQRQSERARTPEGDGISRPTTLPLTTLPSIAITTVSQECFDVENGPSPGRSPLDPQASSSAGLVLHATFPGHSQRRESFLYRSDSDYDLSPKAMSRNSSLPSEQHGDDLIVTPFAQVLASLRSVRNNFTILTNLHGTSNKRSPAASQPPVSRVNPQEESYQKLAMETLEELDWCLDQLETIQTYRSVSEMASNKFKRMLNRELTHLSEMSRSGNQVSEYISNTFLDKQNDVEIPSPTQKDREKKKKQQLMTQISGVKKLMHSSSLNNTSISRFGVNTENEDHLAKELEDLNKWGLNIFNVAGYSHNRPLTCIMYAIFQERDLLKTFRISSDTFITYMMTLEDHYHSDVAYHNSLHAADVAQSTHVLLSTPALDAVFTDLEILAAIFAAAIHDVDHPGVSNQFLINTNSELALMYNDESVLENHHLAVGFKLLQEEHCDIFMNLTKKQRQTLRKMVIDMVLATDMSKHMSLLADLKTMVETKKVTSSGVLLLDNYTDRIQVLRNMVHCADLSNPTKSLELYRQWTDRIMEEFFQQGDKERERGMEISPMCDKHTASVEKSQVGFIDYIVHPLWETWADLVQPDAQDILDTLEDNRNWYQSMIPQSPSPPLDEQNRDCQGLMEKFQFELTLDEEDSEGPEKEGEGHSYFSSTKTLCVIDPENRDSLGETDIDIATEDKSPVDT
Summary of the method: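 ACTOne HEK293 cells carry a modified cAMP-gated CNG channel and express endogenous PDE4; plated 1000 cells/well, compounds up to 22.9 uM final. Membrane-potential dye fluorescence (ex 535/em 590) was read; parental cells received 10 uM forskolin + 100 uM RO 20-1724.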

[20] = target: Cytochrome P450 2C9 (Homo sapiens) (UniProt P11712); assay: qHTS Assay for Inhibitors and Substrates of Cytochrome P450 2C9 (AID 883); also: % is scaled to controls: 0 for no effect and ±100 for the full control effect; nearly all actives have a fitted effect of over 60% in size
Summary of the method: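 Signal: luciferase luminescence reporting luciferin produced by CYP2C9. Conditions: 10nM enzyme, Luciferin-H 100uM at KM, 25mM KPO4, 37C, 60 min NADPH-driven reaction. Reference: 57uM sulphaphenazole as 100% inhibition.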

[21] = target: Cytochrome P450 3A4 (Homo sapiens) (UniProt P08684); assay: qHTS Assay for Inhibitors and Substrates of Cytochrome P450 3A4 (AID 884); also: % is scaled to controls: 0 for no effect and ±100 for the full control effect; nearly all actives have a fitted effect of over 50% in size
Summary of the method: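 20 nM human CYP3A4 with 25 uM Luciferin-PPXE (at KM) in 200 mM KPO4, preincubated 10 min with compound; NADPH regeneration started a 60 min RT reaction. Luciferin detected by luminescence, normalized to 57 uM ketoconazole as full inhibition.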

[22] = Confirmation and Secondary Assay for Modulators of Hemoglobin Beta Chain Splicing at IVS2 654 locus (AID 910);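 also: HeLa cells stably carrying EGFP split by mutant beta-globin IVS2-654 intron; % of control where 0% means no effect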
Summary of the method: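 HeLa cells stably expressing EGFP interrupted by β-globin IVS2-654 intron, seeded overnight in Opti-MEM/2% FCS, then treated 2 days at 37 °C. Restored splicing read as total peak GFP intensity per well by laser scanning cytometry (488 nm excitation, 500–520 nm emission); 500 nM antisense PNA as control.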

[23] = Confirmation and Secondary Assay for Modulators of Hemoglobin Beta Chain Splicing at IVS2 705 locus (AID 930);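 also: HeLa cells stably expressing the EGFP-705 splicing reporter; GFP fluorescence per well restored by corrected splicing of the IVS2-705 intron in EGFP; % of control where 0% means no effect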
Summary of the method: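 Fluorescence gain (488 nm laser, 500-520 nm PMT) reflects restored correct splicing of a mutant IVS2-705 intron inside EGFP in stably transfected HeLa cells after 2-day compound treatment.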

[24] = measured here: cell count channel max response
[25] = measured here: lipid channel max response

CC(C)NC[C@H](O)c1ccc(NS(C)(=O)=O)cc1
-18.7% and 20.5%: max response [14, 24]
inactive: activity change, negative = inhibition ([1]; at 17.2 µM (top of the series)) -5.04% | activity change, negative = inhibition ([1]; at 38 µM (top of the series)) -0.189% | Potency [2] | activity change, negative = inhibition ([3]; at 38 µM (top of the series)) -7.39% | activity, negative = inhibition ([4]; at 17.2 µM (top of the series)) -2.38% | activity, negative = inhibition ([4]; at 38 µM (top of the series)) 2.96% | Potency [5] > 46 µM and > 20.6 µM | Potency [6] > 46 µM and > 20.6 µM | Potency [7] | outcome [8] | Potency [9] | Potency [10] | outcome [11] | outcome [12] | outcome [13] | activity change, negative = inhibition ([14]; at 25.7 µM (top of the series)) -2.05% | activity change, negative = inhibition ([14]; at 57.5 µM (top of the series)) -2.56% | Potency [15] | Potency [16] | Potency [17] | Potency [18]
-18.8% and 17.8%: max response [14, 25]

CCCCCCCCCCCCC/C=C/[C@@H](O)[C@H](CO)NC(C)=O
inactive: activity change, negative = inhibition [17] 16.6% [at 6.83 µM] | activity change, negative = inhibition [18] 1.43% [at 3.88 µM]

CCCCC/C=C\C/C=C\CCCCCCCC(=O)O[C@@H](CO)COC(=O)CCCCCCCCCCCCCCCCC
inactive: activity change, negative = inhibition [17] 7.9% [at 6.83 µM] | activity change, negative = inhibition [18] 6.55% [at 3.88 µM]

CCCCCCCCCCCCCCCC(=O)N[C@@H](COP(=O)(O)O)C(=O)O
inactive: activity change, negative = inhibition [17] 6.63% [at 6.83 µM] | activity change, negative = inhibition [18] 2.76% [at 3.88 µM]

O=C1CC[C@H](N2C(=O)c3ccccc3C2=O)C(=O)N1
11% and -21.2%: max response [14, 24]
5.6% and -23.7%: max response [14, 25]
inactive: activity change, negative = inhibition ([1]; at 17.2 µM (top of the series)) 0.427% | activity change, negative = inhibition ([1]; at 38 µM (top of the series)) -0.244% | Potency [2] | activity change, negative = inhibition ([3]; at 17.2 µM (top of the series)) -1.74% | activity change, negative = inhibition ([3]; at 38 µM (top of the series)) -10.1% | activity, negative = inhibition ([4]; at 17.2 µM (top of the series)) 3.42% | activity, negative = inhibition ([4]; at 38 µM (top of the series)) -18.4% | Potency [5] > 46 µM and > 20.6 µM | Potency [6] > 46 µM and > 20.6 µM | Potency [7] | Potency [19] | outcome [8] | Potency [20] | Potency [21] | Potency [9] | outcome [22] | outcome [23] | Potency [10] | outcome [11] | outcome [12] | outcome [13] | activity change, negative = inhibition ([14]; at 25.7 µM (top of the series)) -1.97% | activity change, negative = inhibition ([14]; at 57.5 µM (top of the series)) -4.08% | Potency [15] | Potency [16] | Potency [17] | Potency [18]

From PubChem BioAssay (NCATS)
